# In PubChem BioAssay AID1778 (Sanford-Burnham Center for Chemical Genomics, 2009):
# The campaign covered roughly 290,000 compounds. About 260 (0.09%) were called active. No stated cut-off is given here; in the data, active means inhibition above about 50%; inactive means the rest. Shown is part of a subset that was picked to be rich in actives. Results with a measured potency or affinity are listed apart.
# Target: Kappa-type opioid receptor (Homo sapiens) (UniProt P41145)
# Assay: kappa opioid receptor blockers – cell-based, luminescence, uHTS (AID 1778)
# Conditions: KOR beta-arrestin recruitment, antagonist mode, hits give high values; at 10 µM unless noted
# Sequence of Kappa-type opioid receptor (Homo sapiens) (P41145 whole entry, looked up): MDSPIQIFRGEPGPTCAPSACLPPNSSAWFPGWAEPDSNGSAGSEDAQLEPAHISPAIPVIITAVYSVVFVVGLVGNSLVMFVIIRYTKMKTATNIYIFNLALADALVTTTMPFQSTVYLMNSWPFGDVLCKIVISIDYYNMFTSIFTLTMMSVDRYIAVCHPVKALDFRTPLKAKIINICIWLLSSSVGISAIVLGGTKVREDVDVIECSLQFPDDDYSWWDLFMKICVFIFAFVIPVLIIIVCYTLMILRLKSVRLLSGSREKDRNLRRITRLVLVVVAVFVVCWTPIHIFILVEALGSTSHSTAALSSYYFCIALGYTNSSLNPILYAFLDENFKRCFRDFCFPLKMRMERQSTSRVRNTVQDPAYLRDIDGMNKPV
row,Compound,inhibition
1,COc1ccc([N+](=O)[O-])cc1NC(=O)Cc1c(Cl)cccc1Cl,15.2% (inactive)
2,O=C(O)CCCc1c(-[n+]2ccccc2)[nH]c2ccccc12,5.9% (inactive)
3,O=C(Nc1ccc(Oc2ccccc2)cc1)c1cnc2n(c1=O)CCS2,0.1% (inactive)
4,CN(C)CC(CCC(CN(C)C)C(=O)c1ccccc1)C(=O)c1ccccc1 (stereo not given),83.9% (active)
5,CCCOc1cccc(-c2cc(C(=O)NN)c3ccccc3n2)c1,-44.7% (inactive)
6,CN(C)S(=O)(=O)c1cccc(C(=O)Nc2cc(Cl)ccc2O)c1,-1.5% (inactive)
7,S=C(NCCCc1ccccc1)NCc1ccccc1,7.2% (inactive)
8,C/C(=N\Nc1nc2ccccc2[nH]1)c1ccccn1,91.3% (active)
9,COc1ccc(OCCSc2nnc(C)n2-c2ccccc2)cc1,-14.2% (inactive)
10,O=C(OCC(=O)c1ccc(Cl)s1)c1ccccn1,34% (inactive)
11,O=C(c1ccccn1)N1CCN(c2cccc(C(F)(F)F)c2)CC1,-1.3% (inactive)
12,CCOc1ccc(CCNS(=O)(=O)c2cnc[nH]2)cc1OCC,-14.7% (inactive)
13,C=CCNCC(=O)Nc1ccccc1SCC(=O)Nc1ccsc1C(=O)OC,-29% [at 20 µM] (inactive)
14,COc1ccccc1/C=N/N1C(=O)c2cccc3cccc(c23)C1=O,-44.5% (inactive)
15,CNc1ncnc(Sc2ccc(Cl)cc2)c1[N+](=O)[O-],8.9% (inactive)
16,COc1ccccc1N1CCN(Cc2cc(Br)c(O)c3ncccc23)CC1,63.3% (active)
17,Oc1[nH]c(N=C2N=c3ccccc3=N2)c2ccccc12,59.4% (active)
18,O=C(Nc1ccc(OC(F)(F)F)cc1)c1ccc2ccccc2n1,-27.1% (inactive)
19,COc1ccc(OC)c(NC(=O)Nc2ccc3c(c2)OCO3)c1,-10.5% (inactive)
20,CCN1CCN(CC(=O)N2N=C(c3cccs3)CC2c2ccc(F)cc2)C(=O)C1=O (stereo not given),0.6% (inactive)
21,CCCN(CCC)CC(O)Cn1cc(/C=C/C(=O)c2ccccc2)c2ccccc21 (stereo not given),19% (inactive)
22,N#C/C(=C\c1ccco1)C(=O)NCc1ccccc1,7.2% (inactive)
23,CCOc1cc(CNC2CCCC2)cc(Cl)c1OCc1ccc(F)cc1,-17.1% (inactive)
24,Cc1ccc(Nc2nc3c(c(=O)[nH]2)CCCC3)cc1,-0.9% (inactive)

row,Compound,inhibition
1,CCN(CC)CCCNC(=O)c1cc(Sc2nnc(C)s2)nc2ccccc12,-6.1% (inactive)
2,O=C(NC1CC2CCCC(C1)N2Cc1ccccc1)c1cccc(F)c1 (stereo not given),34.5% (inactive)
3,CC(=O)OCCNc1cc(SC(C)C)c2nonc2c1[N+](=O)[O-],-32.5% (inactive)
4,O=C(Cn1ncc2ccccc21)N1CCc2ccccc21,1.2% (inactive)
5,O=C(Cc1cccs1)Nc1ccccc1C(=O)O,27.3% (inactive)
6,CC(=O)NC(=S)Nc1cccc([N+](=O)[O-])c1,30.8% (inactive)
7,Cc1ccc(S(=O)(=O)N(Cc2cc3ccc(C)cc3[nH]c2=O)c2ccccc2)cc1,17.5% (inactive)
8,CCOC(=O)C1CCN(C(=O)c2ccccc2CCc2ccccc2)CC1,12.9% (inactive)
9,Cc1ccc2nc(-c3ccccn3)[nH]c2c1,-33.9% [at 20 µM] (inactive)
10,CC/C(C)=N/Oc1nc(C)cc(C)n1,-35.7% (inactive)
11,O=C(Nc1cccc([N+](=O)[O-])c1)c1ccccc1,2.6% (inactive)
12,CCC(=O)NC1CC2CCCC(C1)N2Cc1ccc(C)cc1 (stereo not given),2.1% (inactive)
13,O=[N+]([O-])c1ccc2nc(-c3ccccc3)cc(-c3ccccc3)c2c1,14.3% (inactive)
14,Cc1nc(Nc2nc3ccccc3o2)nc2c1CCC2,21.7% (inactive)
15,CC(=O)O[C@@H]1[C@H]2[C@@H](C[C@@H](C)[C@@H]3C=CC(=O)[C@@]13C)OC(=O)[C@@H]2C,23.9% (inactive)
16,C[C@@H]1CCC[C@]2(O[C@H](CCO)C[C@H](O)[C@H]2O)O1,47.9% (inactive)
17,Oc1c(N=Nc2ccc(F)cc2)ccc2ccccc12,7.2% [at 20 µM] (inactive)
18,COc1ccc(C(=O)Nc2ccccc2C(=O)N/N=C/c2ccncc2)cc1OC,-18.4% (inactive)
19,Cc1cc(C(=O)Nc2nc(-c3ccccn3)cs2)ccc1[N+](=O)[O-],22.6% (inactive)
20,Cn1ccnc1SCc1nc2c(cnn2-c2ccccc2)c(=O)[nH]1,-17.7% (inactive)
21,CCOc1ccc(CNc2ccc3c(c2)nc(C)n3C)cc1,7.3% (inactive)
22,COc1ccc(N2CCN(CCCNC(=O)Cn3c(=O)c4cccn4c4ccccc43)CC2)cc1,47.8% (inactive)
23,CC1(C)Cc2c(c(-c3ccco3)nc3sc4c(NCC5CCCO5)ncnc4c23)CO1 (stereo not given),-42.4% (inactive)
24,C/C(=N\NC(=O)c1ccccn1)C12CC3CC(CC(C3)C1)C2,-17.6% (inactive)

row,Compound,inhibition
1,COc1ccc(NC(=O)c2ccc(CN(c3cc(Cl)ccc3C)S(=O)(=O)c3ccccc3)cc2)cc1OC,-2.5% (inactive)
2,CN1/C(=C\C=O)C(C)(C)c2ccccc21,-23.9% (inactive)
3,CCOC(=O)c1cnn(-c2nc(SC)nc3sc4c(c23)CCCC4)c1N,5.6% (inactive)
4,CC(CCc1ccccc1)NC(=O)COC(=O)c1ccc(S(C)(=O)=O)c([N+](=O)[O-])c1 (stereo not given),18.3% (inactive)
5,O=C(/C=C/c1ccc([N+](=O)[O-])cc1)Oc1ccc(/C=N/NC(=O)c2ccncc2)cc1,-27.5% (inactive)
6,NS(=O)(=O)c1ccc(NC(=O)Nc2ccc(S(N)(=O)=O)cc2)cc1,27.6% (inactive)
7,Cc1csc(NC(=S)Nc2cccc(Cl)c2)n1,57.9% (active)
8,COc1ccc(NC(=O)C2CC(=O)N(c3ccccc3C)C2)c(OC)c1 (stereo not given),-5% (inactive)
9,S=c1sc2c(N3CCN(Cc4ccccc4)CC3)ncnc2n1-c1ccccc1,-18% (inactive)
10,O=C(Nc1nccs1)c1sc2ccccc2c1Cl,-49.2% (inactive)
11,CC(=O)/C(=N\Nc1ccccc1)Sc1cccc2cccnc12,13.9% (inactive)
12,C=CCn1c(O)c(N=NC(=S)Nc2cccc(OC)c2)c2ccccc21,52.2% (active)
13,COc1ccc(CNC(=O)c2ccc(CN3CCOCC3)cc2)cc1,-18.5% (inactive)
14,C#CCOCCOCCOCCNc1nc(N2CCN(C(=O)C(Cc3ccc(O)cc3)n3cc(C(N)CC(C)C)nn3)CC2)nc(N2CCN(C(=O)C(Cc3cc4ccccc4[nH]3)n3cc(C(N)Cc4ccc(O)cc4)nn3)CC2)n1 (stereo not given),12% (inactive)
15,Cc1ccc(SCC(=O)N2CCc3ccccc32)cc1,-4.7% (inactive)
16,COc1ccc(OC)c(-n2c(SCC(C)=O)nnc2-c2cccc(S(=O)(=O)N(C)C)c2)c1,21.3% (inactive)
17,CSC(=S)N/N=C(\C)c1ccc(Br)cc1,46.1% (inactive)
18,COc1cccc(CNC(=O)C2CCC(CNS(=O)(=O)c3cccc4cccnc34)CC2)c1 (stereo not given),27.1% (inactive)
19,O=C(/C=C/c1cccnc1)/C=C/c1cccnc1,57.9% (active)
20,Cc1nc2c(-c3ccccc3)c(C)[nH]n2c(=O)c1Cc1ccccc1,-10.5% [at 20 µM] (inactive)
21,Cc1onc(-c2ccccc2)c1C(=O)N=C(N)c1ccc(C(F)(F)F)cc1,19.1% (inactive)
22,CSCCNC(=O)c1ccc(OC2CCN(S(=O)(=O)N(C)C)CC2)cc1,11.7% [at 20 µM] (inactive)
23,N=C1S/C(=C\c2ccco2)C(=O)N1c1ccc2c(c1)OCO2,-11.9% [at 20 µM] (inactive)
24,Oc1[nH]c2ccccc2c1C=Nc1ccc2c(c1)OCCO2,0.8% (inactive)

row,Compound,inhibition
1,CCCc1nc2sc3c(=O)n(N)cnc3c2c2c1CCCC2,-14.5% (inactive)
2,COc1ccc(S(=O)(=O)N2CCN(c3ccccn3)CC2)cc1[N+](=O)[O-],5.2% (inactive)
3,COC(=O)c1sc(N)c(C(=O)OC)c1CSc1nnnn1C,-5.2% (inactive)
4,O=S(=O)(Nc1ccc(N=Nc2ccc(O)c3ccccc23)cc1)c1ccccc1,-3.4% (inactive)
5,CCCN1C(=O)/C(=C\C=C2/Sc3ccccc3N2CC)SC1=S,-42.6% [at 20 µM] (inactive)
6,CCc1ccc(CN2CCC(C(=O)Nc3cccc(-c4nnc(C)s4)c3)CC2)o1,-24.6% (inactive)
7,COc1ccc(C(=O)/C=C/C(=O)N(CC(=O)NC2CCCCC2)Cc2cccs2)c(O)c1,26.6% (inactive)
8,O=C(N/N=C/c1cc2cc3c(cc2nc1Cl)OCO3)c1ccncc1,-14.5% (inactive)
9,CCOc1ccc(-c2nc(C#N)c(NCC3CCCO3)o2)cc1 (stereo not given),10.1% (inactive)
10,CCN1CCN(CCC(=O)Nc2ccc(C)cc2)CC1,-48.9% [at 20 µM] (inactive)
11,Cc1cccc(CC2CC(=O)N(c3ccccc3)C2=O)c1 (stereo not given),-23.5% (inactive)
12,CCOc1ccc(/C=C2/SC(=S)N(C(C(=O)O)c3ccccc3)C2=O)cc1OCC (stereo not given),-34.9% (inactive)
13,Cc1ccccc1-c1nc(CS(=O)(=O)CC(=O)N2CCOCC2)c(C)o1,-6% (inactive)
14,CCCCN1C(=O)C2(OCCCO2)c2cccc(C)c21,-40.4% [at 20 µM] (inactive)
15,CC(=O)c1ccc(NC(=S)N2CCCC(CO)C2)cc1 (stereo not given),35.3% (inactive)
16,Cc1ccc(/C=C2\SC(=S)N(c3c(C)n(C)n(-c4ccccc4)c3=O)C2=O)cc1,-2.4% (inactive)
17,COc1ccc(C(=O)/C=C/C(=O)N(CC(=O)NC2CCCCC2)CC2CCCO2)c(O)c1 (stereo not given),82.5% (active)
18,COc1ccc(-n2nc3c(N)n[nH]c3cc2=O)cc1,-30.3% [at 20 µM] (inactive)
19,COC(=O)c1ccc(N/N=C/c2cc([N+](=O)[O-])cc(OC)c2O)cc1,-4.6% (inactive)
20,CC(Oc1ccccc1)C(=O)Nc1nnc(S(=O)(=O)Nc2ccccc2)s1 (stereo not given),-37.1% [at 20 µM] (inactive)
21,Oc1ccc(N=Nc2ccccc2C(F)(F)F)c2cccnc12,29.5% (inactive)
22,CC(C)NC(=S)n1cc(C(=O)c2cc(Cl)cc(Cl)c2O)cn1,-10% (inactive)
23,CCCOc1cccc(-c2cc(C(=O)N/N=C/c3cccnc3)c3ccccc3n2)c1,-14% (inactive)
